Bioassay records as filed in PubChem BioAssay.
Most compounds without a hit are left out; they make up all but 19% or so of the library.
TDP1 block: qHTS Assay for Inhibitors of Tyrosyl-DNA Phosphodiesterase (TDP1); Tyrosyl-DNA phosphodiesterase 1 (Homo sapiens), Q9NUW8; recombinant TDP1, AlphaScreen DNA substrate cleavage; Potency, µM (doses to about 130 µM), without a hit: at the highest dose activity change, negative = inhibition, most hits filed as inhibitors; actives 0.28% (n = 350,000); AID 485290, 2010; further: potency means the concentration at half of the fitted maximal effect; on the % scale 0 is the no-effect control and ±100 the full control effect; nearly all actives have a fitted effect of over 40% in size
Target sequence (Q9NUW8 whole entry, looked up): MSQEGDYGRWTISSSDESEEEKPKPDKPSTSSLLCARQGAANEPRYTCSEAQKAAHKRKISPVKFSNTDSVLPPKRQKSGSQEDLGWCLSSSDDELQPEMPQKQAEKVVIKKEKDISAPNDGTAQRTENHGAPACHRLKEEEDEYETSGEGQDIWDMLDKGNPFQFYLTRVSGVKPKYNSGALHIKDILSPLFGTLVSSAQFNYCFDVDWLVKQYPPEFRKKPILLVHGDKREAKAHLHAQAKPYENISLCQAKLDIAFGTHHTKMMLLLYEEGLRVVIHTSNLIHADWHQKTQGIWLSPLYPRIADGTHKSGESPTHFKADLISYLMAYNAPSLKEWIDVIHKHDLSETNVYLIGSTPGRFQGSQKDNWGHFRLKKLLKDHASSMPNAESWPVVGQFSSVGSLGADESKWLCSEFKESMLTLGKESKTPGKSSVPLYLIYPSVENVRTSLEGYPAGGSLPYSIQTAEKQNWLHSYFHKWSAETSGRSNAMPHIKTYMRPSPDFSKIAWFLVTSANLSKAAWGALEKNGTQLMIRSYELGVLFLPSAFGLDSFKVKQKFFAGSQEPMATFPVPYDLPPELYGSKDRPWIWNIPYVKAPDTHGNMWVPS
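Here, a 5' biotin and 3' phosphotyrosine-FITC DNA oligonucleotide reports Tdp1 activity: intact substrate bridges AlphaScreen beads, while cleavage leaves a 3' phosphate and drops signal. All incubations at room temperature.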
TDP1 cell noCPT: qHTS for Inhibitors of human tyrosyl-DNA phosphodiesterase 1 (TDP1): qHTS in cells in absence of CPT; DT40 Tdp1-/- hTDP1 cells, no CPT, ATP luminescence, 48 h; Potency, µM (titrated, usually from 46.2 µM), for inactives: at the highest dose activity change, negative = growth inhibition, hits mostly inhibitors; actives 15% (n = 420,000); AID 686978, 2013; further: potency means the concentration at half of the fitted maximal effect; on the % scale 0 is the no-effect control and ±100 the full control effect; nearly all actives have a fitted effect of over 55% in size
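Camptothecin absent (DMSO only). Human TDP1-complemented DT40 knockout cells, 400 cells/well, 37 °C for minimum 48 hr; ATP measured via CellTiter-Glo, 30 min dark incubation, luminescence.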
IL-1B inflam inh: qHTS for Inhibitors of Inflammasome Signaling: IL-1-beta AlphaLISA Primary Screen; actives 4.7% (n = 360,000); THP-1 LPS/ATP IL-1B secretion, AlphaLISA, 16 h; hits give low values; activity change, % at 57.5 µM; in the data active means activity change below about -50%; inconclusive means mostly about -30% to -49%; further: on the % scale 0 is the no-effect control and ±100 the full control effect
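Secreted IL-1B measured by AlphaLISA bead assay after 16 h compound exposure of THP-1 cells; compounds (final up to 57.5 uM) added 1 h before LPS (250 ng/mL) and ATP (1.25 mM) stimulation; lower signal means less secretion.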
TDP1 cell CPT: qHTS for Inhibitors of human tyrosyl-DNA phosphodiesterase 1 (TDP1): qHTS in cells in presence of CPT. Potency, µM (series often up to 46.2 µM), for inactives: top-dose activity change, negative = growth inhibition, most hits filed as inhibitors. AID 686979, 2013. chicken DT40 Tdp1-/-;hTDP1 cells + 20 nM CPT, ATP luminescence, 48 h. actives 12% (n = 420,000); further: potency means the concentration at half of the fitted maximal effect; on the % scale 0 is the no-effect control and ±100 the full control effect; nearly all actives have a fitted effect of over 55% in size
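Chicken DT40 Tdp1-/- cells complemented with human TDP1, 400 cells/well, exposed to compounds plus 20 nM camptothecin for at least 48 h at 37 C; viability read as ATP content by CellTiter-Glo luminescence.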
HepG2 viability: qHTS for Inhibitors of TGF-b: Cytotox Counterscreen; actives 0.76% (n = 410,000); HepG2 CAGA-GFP viability, ATP luminescence, 18 h; Potency, µM (titrated, usually from 46.1 µM), without a hit: at the top dose activity change, negative = cytotoxicity, usual class: cytotoxic; further: potency means the concentration at half of the fitted maximal effect
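CellTiter-Glo luminescence gave cytotoxicity after 18 hours at 37 degrees C. The cells were HepG2 CAGA-GFP in 1% FBS DMEM, stimulated with 500 pg/mL TGF-beta after compound addition. %Activity was normalised to no-cell wells (complete cell-killing) and DMSO (no toxicity), and curves were fitted and classified.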
TGFb inhibitor: qHTS for Inhibitors of TGF-b | actives 1.2% (n = 410,000) | HepG2 CAGA-GFP TGF-b/SMAD3 reporter, GFP fluorescence, 18 h; TGF-beta stimulated, 500 pg/mL final | AID 588855, 2011 | Potency, µM (titrated, usually from 46.1 µM), inactives show at the highest dose activity, negative = inhibition, most hits filed as inhibitors; further: potency means the concentration at half of the fitted maximal effect; on the % scale 0 is the no-effect control and ±100 the full control effect; nearly all actives have a fitted effect of over 65% in size
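Smad-responsive CAGA-GFP expression was quantified in HEPG2 cells exposed to compounds and 500 pg/mL final TGF-beta for 18 h at 37 degrees C; unstimulated wells defined full inhibition.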
An asterisk follows results filed as active; i = inactive; ? = inconclusive; / = no result shown. Unless noted, the call rests on the fitted dose curve; in most records, active means well fitted curve in the direction sought with a large enough effect; inconclusive means small, poorly fitted or top-dose-only effect, or another doubt; inactive means no such curve, though single readings can be large; an effect the other way counts as inactive or inconclusive.

SMILES | TDP1 block | TDP1 cell noCPT | IL-1B inflam inh | TDP1 cell CPT | HepG2 viability | TGFb inhibitor
Cc1c(N)nc(C(CC(N)=O)NCC(N)C(N)=O)nc1C(=O)NC(C(=O)NC(C)C(O)C(C)C(=O)NC(C(=O)NCCc1nc(-c2nc(C(=O)NCCCN[C@@H](C)c3ccccc3)cs2)cs1)C(C)O)C(O[C@@H]1O[C@@H](CO)[C@@H](O)[C@H](O)[C@@H]1O[C@H]1O[C@H](CO)[C@@H](O)[C@H](OC(N)=O)[C@@H]1O)c1cnc[nH]1 (some centres undefined) | / | 1.68µM* | / | 1.19µM* | / | /
CCn1cc2c(n1)-c1c(oc(C(=O)Nc3cccc(C(F)(F)F)c3)c1C)CC2 | 3.9% | -26.7% | / | -21.3% | 3.2% | -26.5%
CC(=O)Nc1c(Br)cc2c(c1Br)Cc1cc(Br)ccc1-2 | / | 13µM* | -15.0 | -27.8% | -0.1% | ?
COc1cc2c(cc1OC)C(C)N(C(=O)[C@@H](NC(=O)c1ccccc1)C(C)C)CC2 (some centres undefined) | / | 29.1µM* | -51.8* | ? | -2.8% | -0.9%
NC(=O)c1cccc(-c2ccnc3c2CC(C(=O)NCc2ccco2)O3)c1 (centres undefined) | / | 2.91µM* | 58.2 | 3.66µM* | 2.4% | 8.6%
COCc1cc(C)nc(N/N=C/c2ccc(-c3ccc(Cl)cc3[N+](=O)[O-])o2)c1C#N | 10.1% | -6.4% | 20.9 | -11.8% | -2.3% | 2.9%
Cc1ccc(C(OCC(O)CNCc2ccc(F)cc2)c2ccccc2)cc1 (centres undefined) | / | 16.4µM* | -97.9* | 14.6µM* | -101.8% | ?
COc1ccc([C@H]2CC(=O)C=C(c3cccc(OC(F)(F)F)c3)C2)cc1 | -9.8% | ? | -8.1 | 23.1µM* | -33.0% | -15.7%
O=[N+]([O-])c1ccc(N2CCN(Cc3ccccc3)CC2)s1 | / | ? | 27.2 | ? | -13.1% | -5.8%
COc1ccc([C@H]2CC(=O)C=C(c3cc(Cl)ccc3C)C2)cc1 | -8.1% | ? | 12.8 | ? | 0.7% | ?
CC(C)(C)OC(=O)N1CCC2(CC1)Oc1ccc(F)cc1C(=O)C21CC(c2ccccc2)=NO1 (centres undefined) | / | ? | ? | 23.1µM* | -68.9% | 7.0%
COc1cc(NC(=O)Cn2c(=O)n(Cc3ccccc3OC)c(=O)c3cccnc32)cc(OC)c1 | -1.0% | ? | / | -13.4% | -13.8% | 9.0%
CSc1ncnc2c1ncn2CCCNCc1ccccc1 | / | -14.2% | -12.7 | 15.0% | -7.3% | 11.8%
CCOC(=O)CSC1=C(C#N)C(c2ccccc2OC)CC(=O)N1 (centres undefined) | -3.9% | 16.4µM* | 41.4 | 16.4µM* | -4.9% | -2.9%
O=P(c1ccccc1)(c1ccccc1)c1ccc(O)cc1 | / | 1.7% | -0.9 | 1.2% | 5.3% | 12.2%
CCCC1(C(=O)OC)C=C2C(=C(c3ccccc3)C(=O)C2C)CN1 (centres undefined) | -2.7% | / | / | / | / | /
COc1ccc(CNC(=O)c2nn(-c3ccccc3C)nc2CO)cc1 | -2.3% | ? | / | -20.9% | -20.6% | 0.0%
Cc1nnc(SCc2cc(=O)n3c(C)cccc3n2)s1 | 0.0% | 2.3% | / | -6.3% | -18.3% | -15.9%
Cc1ccc(CNC(=O)CNC(=S)N(Cc2ccccc2)Cc2ccccc2F)cc1 | 2.6% | ? | -68.9* | -19.9% | -35.4% | ?
CCOC(=O)N1CCN(S(=O)(=O)c2ccc(C(=O)N(CCN(CC)CC)c3nc4ccc(C)cc4s3)cc2)CC1 | 8.5% | ? | i | ? | -7.2% | 13.8%
COc1ccc(-c2nc(CSc3nncn4c3cc3oc(C)cc34)c(C)o2)cc1 | 5.1% | ? | / | ? | -2.9% | -1.9%
O=C(C1CC1)N1CCN(c2nc3c(F)cc(F)cc3s2)CC1 | -2.6% | 14.6µM* | / | ? | -5.1% | ?
COc1cccc(O)c1O | -6.3% | 4.61µM* | / | 3.66µM* | / | /
CCC(CC)C(=O)Nc1cccc(C(=O)Nc2nccs2)c1 | 3.8% | 23.1µM* | 20.0 | ? | -3.1% | -5.6%
Cc1cccc(CCNC(=O)c2cc3c(=O)n(C)c4ccccc4c3n2C)c1 | 0.0% | ? | / | ? | -13.4% | -17.0%
SMILES | TDP1 block | TDP1 cell noCPT | IL-1B inflam inh | TDP1 cell CPT | HepG2 viability | TGFb inhibitor
Cc1cccc(C)c1NC(=O)C(c1ccc(C#N)cc1)n1c(=O)c(-c2ccccc2)nc2ccccc21 (centres undefined) | / | ? | -50.1* | -4.6% | / | /
CCOc1ccc(-c2cc(-c3nc(-c4cc(OC)c(OC)c(OC)c4)no3)[nH]n2)cc1Cl | 2.6% | 3.26µM* | / | 5.8µM* | -12.5% | -3.2%
COc1ccc2cc(C(=O)C3CCCN(C(=O)/C=C/c4ccccn4)C3)ccc2c1 (centres undefined) | 2.8% | 20.6µM* | -12.7 | ? | 12.6µM* | 0.0%
COc1ccc(OCC(=O)Nc2ccc3c(c2)nc(CN2CCCC2)n3C)cc1 | 3.9% | ? | -10.6 | ? | -5.6% | 7.8%
O=C(c1ccc2c(=O)n3c(nc2c1)CCCCC3)N1CCCCC1 | 0.1% | 9.1% | 46.9 | -28.7% | 6.3% | -0.2%
CCN(CC)CCN(C(=O)/C=C/c1cccs1)c1nc2ccc(F)cc2s1 | 6.9% | ? | -78.3* | ? | -40.2% | ?
COc1ccc(-c2cn3c(n2)sc2cc(C(=O)NCc4ccccc4)ccc23)cc1 | 3.9% | ? | / | ? | -11.7% | -16.2%
O=C(CSc1nc2ccccc2nc1N1CCCCC1)Nc1ccc(F)cc1 | / | ? | -18.5 | -10.7% | -9.4% | -1.4%
CCCC(C)NC(=O)C1c2ccccc2Oc2ccccc21 (centres undefined) | / | 9.2% | 0.0 | 19.5% | -12.9% | -26.2%
O=C(Nc1cc(C(F)(F)F)ccc1N1CCCCC1)c1cccc([N+](=O)[O-])c1 | 5.2% | 16.4µM* | -1.7 | ? | -23.7% | -8.5%
O=C(N/N=C/c1ccc(OC(=O)c2ccccc2)cc1)c1ccc(CN2CCOCC2)cc1 | 5.3% | 11.6µM* | 7.9 | ? | -3.0% | -21.8%
COc1ccc(N(CC(=O)N2CCN(c3cccc(C)c3C)CC2)S(=O)(=O)c2c(C)noc2C)cc1 | 3.8% | 16.4µM* | -28.2 | 20.6µM* | -7.7% | -11.6%
COc1cccc(C2=CC(=O)C(C(C)(C)C)N2C(C)(C)C)c1 (centres undefined) | / | 20.6µM* | 16.3 | ? | -25.1% | ?
